# Most compounds without a hit are left out; they make up all but 4.6% or so of the library.
# TRHR PAM: TRH receptor (human) allosteric enhancement | AID 493056 | enhancement, % at 2 µM | P34981 | TRHR cells, fluo-8 calcium fluorescence, EC20 TRH enhancement | hit rate 0.66% among 360,000; in the data active = enhancement above about 30%; note: 0% is about no effect
#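 TRHR-expressing cells loaded with fluo-8 calcium dye were read kinetically (ex 480/em 530) during compound addition, then stimulated with an EC20 of TRH (10 nM final). Enhancement of the Gq-mediated intracellular calcium response was scored.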
# D1 potentiator: potentiators of human D1 dopamine receptor | hit rate 0.036% among 360,000 | potentiation, % at 10 µM | HEK293 TREx D1 cells, calcium flux, dopamine EC20 potentiation | AID 504651 | P21728; in the data active = potentiation above about 30%; note: 0% is about no effect
# Target sequence (P21728 whole entry, looked up): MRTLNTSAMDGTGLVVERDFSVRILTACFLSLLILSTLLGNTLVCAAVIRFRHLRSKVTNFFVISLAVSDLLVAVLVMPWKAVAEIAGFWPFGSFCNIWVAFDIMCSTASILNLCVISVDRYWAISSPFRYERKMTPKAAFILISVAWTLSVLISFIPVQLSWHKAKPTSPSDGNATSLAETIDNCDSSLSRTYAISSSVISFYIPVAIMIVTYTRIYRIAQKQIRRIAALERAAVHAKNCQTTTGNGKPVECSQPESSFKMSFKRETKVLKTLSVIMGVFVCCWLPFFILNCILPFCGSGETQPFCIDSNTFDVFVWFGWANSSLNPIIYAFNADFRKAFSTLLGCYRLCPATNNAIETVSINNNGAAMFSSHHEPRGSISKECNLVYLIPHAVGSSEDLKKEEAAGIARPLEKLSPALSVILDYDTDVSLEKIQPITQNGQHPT
# D1 agonist: activates the human D1 dopamine receptor. HEK293 T-REx D1 cells, calcium flux, agonist mode. hit rate 1% among 360,000. AID 504660. P21728. activation, % at 2 µM; note: 0% is about no effect
#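 Inducible HEK293 T-REx D1 cells, force-coupled to calcium signalling, were plated at 4000 cells/well with tetracycline and held overnight at 30 C. After no-wash calcium dye loading, compound-evoked calcium rise over 180 s flagged agonists.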
# D1 antagonist: blocks dopamine activation of the human D1 receptor | P21728 | HEK293 TREx D1 cells, calcium flux, dopamine EC80; stronger effect = lower value | activity change, negative = inhibition, % at 10 µM | hit rate 3.2% among 360,000 | AID 504652; in the data active = activity change below about -30%; note: % is set by controls: 0 for no effect and ±100 for the full control effect
#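 Inducible Hek293 Trex D1 cells (tetracycline, overnight, 30 C). Calcium dye 30–90 min RT. Antagonist mode: EC80 dopamine added after 180 s compound read.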
# TRHR ag: agonists of human TRH receptor. TRHR cells, calcium flux fluo-8, FDSS agonist mode. activation, % at 2 µM. hit rate 0.18% among 360,000; note: 0% is about no effect
#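 Read-out: compound-evoked intracellular calcium rise in TRHR cells, fluo-8 dye, kinetic FDSS fluorescence at 1 s/cycle following a 10-cycle baseline. Cells cultured overnight before dye loading (30 min–1.5 h, RT).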
# An asterisk follows results filed as active; · = no result shown; ! = not confirmed by another sample. Cut-off read from the data, not from the text of the source, unless noted: active = activation above about 30%; inactive = the rest.
SMILES,TRHR PAM,D1 potentiator,D1 agonist,D1 antagonist,TRHR ag
CC(=O)N1CCc2cc(S(=O)(=O)NC(CC(C)C)C(=O)NCc3ccccc3Cl)ccc21 (stereo not given),-4,0,1,14,-1
CC(OC(=O)c1ccc2c(=O)n3c(nc2c1)CCCCC3)C(=O)Nc1ccc(F)cc1Cl (stereo not given),1,-4,0,-37*,0
CCOC(=O)c1sc(NC(=O)c2ccccc2)cc1C,4,-6,42*,-14,0
Cc1ccc(CNc2ccc(-c3nc(C(C)C)no3)cc2[N+](=O)[O-])cc1,5,-2,4,6,1
CC1CCCCN1C(=S)Nc1ccc2nc3n(c(=O)c2c1)CCCCC3 (stereo not given),-4,-3,1,2,-1
CCOC(=O)c1ccc(CN(Cc2ccc(C)cc2)S(=O)(=O)c2ccc(NC(C)=O)cc2)cc1,1,-4,11,-5,2
O=[N+]([O-])c1cccc(S(=O)(=O)N2CCN(S(=O)(=O)c3ccc4c(c3)OCCO4)CC2)c1,1,5,1,-5,-1
Cc1oc(-c2ccc(C(=O)NCCC(C)C)cc2)nc1CS(=O)(=O)c1ccccc1,1,0,0,4,0
Cc1ccc(Cn2c(SCC(=O)C(C)(C)C)nc3ccsc3c2=O)cc1,6,-1,3,3,0
O=C(CSCc1c(Cl)cccc1Cl)NCc1ccco1,-4,-6,0,-31*,0
CC(=O)N=Cc1c(C)c(C#N)c(=O)n(C)c1O,-4,-9,10,-57*,-2
COc1ccc(CCNC(=O)C2CCN(c3nc4ccccc4nc3C(F)(F)F)CC2)cc1OC,-5,-6,1,-15,0
Cc1cccc2sc(N3CCN(C(=O)c4cccs4)CC3)nc12,-6,-8,4,-9,0
COc1ccc(Nc2nc3c(S(=O)(=O)c4ccc(C)cc4)nnn3c3ccsc23)cc1Cl,3,-5,0,2,0
O=C(NC1CCCC1)C(c1ccc(F)cc1)N(C(=O)Cc1cccs1)c1ccc2c(c1)OCCO2 (stereo not given),30*,-3,2,9,0
CC(=O)Nc1ccc(NC(=O)CCC(=O)OCC(=O)c2cccc([N+](=O)[O-])c2)cc1,1,-2,3,-67*,1
CCCCN1C(=O)/C(=C/C=C2\Oc3ccccc3N2CC)SC1=S,4,-6,393*,-30,98*
Cc1ccc(C(=O)NC(=S)Nc2ccc(CN3CCCCC3)cc2)c(C)c1,-5,-11,12,-42*,0
O=C(c1cccc(C(F)(F)F)c1)N1CCCCCC1,16,-6,2,-56*,1
COc1ccccc1NC(=O)C1=C(C)Nc2nc(SCc3ccccc3)nn2C1c1cccnc1 (stereo not given),-4,0,-3,4,-1
COC(=O)c1c(-c2cccs2)csc1NC(=O)c1ccc(C)cc1,29,1,1,11,1
CC(C(=O)Nc1ccc(F)c(F)c1F)N(C)CC(=O)Nc1ccccc1Br (stereo not given),6,-6,0,-31*,0
O=C(CCNS(=O)(=O)c1ccc2c(c1)CCCC(=O)N2)Nc1cccc(Cl)c1,8,-4,1,-5,0
CCOC(=O)c1c(NC(=O)C(C)N2CCN(C(=O)c3ccco3)CC2)sc2c1CCCC2 (stereo not given),10,-5,40*,-2,-1
C/C(N)=C(/C#N)C(=O)CSc1nnnn1-c1ccc(C)cc1,-27,-5,4,-44*,0
SMILES,TRHR PAM,D1 potentiator,D1 agonist,D1 antagonist,TRHR ag
Cc1ccc(-c2csc(N3CCN(c4cc5c(cc4Cl)nc(C)n5CCN4CCCCC4)CC3)n2)cc1,2,-11,1,-39*,0
Cc1ccc(N2C(=O)c3oc4cc(C)c(C)cc4c(=O)c3C2c2cccc(O)c2)nc1 (stereo not given),2,1,3,-2,0
O=C(NCc1ccc2c(c1)OCO2)C(=O)NCC1CCCO1 (stereo not given),0,1,1,-9,0
CN1CCN(C(=O)c2cc3ccccc3oc2=O)CC1,-2,-4,2,-6,0
O=C(Nc1ccc([N+](=O)[O-])cc1)Nc1nc(-c2ccc(Cl)s2)cs1,5,-7,29,-47*,0
COc1ccc(C(C(=O)NC2CCCCC2)N(Cc2cccnc2)C(=O)c2snc(C(N)=O)c2N)cc1 (stereo not given),-6,-7,1,-34*,0
CCCSc1nc2sc3c(c2c(=O)n1Cc1ccccc1)CC(C)(CC)OC3 (stereo not given),1,1,-1,8,0
CC(=O)CN1C(=O)NC2(CCCc3ccccc32)C1=O (stereo not given),0,7,1,11,0
CCCCCOC(=O)c1ccc(OC(=O)c2sc3ncn(Cc4cccc(F)c4)c(=O)c3c2C)cc1,-7,1,1,2,1
COC(=O)c1cc(NC(=O)CSc2nnc(N)s2)ccc1Cl,34*,-4,2,10,0
Cc1ccc2oc(-c3ccc(C)c(NC(=O)/C=C/c4ccc(Cl)cc4)c3)nc2c1,5,0,-1,8,1
Cc1ccc(S(=O)(=O)N(CC(=O)Nc2cccc(C(F)(F)F)c2)C(=O)N2CCN(C)CC2)cc1,16,-6,2,-38*,0
COc1ccc(CNc2nc3ccccc3n2C)c(OC)c1,-5,-4,12,-40*,-1
CC1(C)CC(=O)C2=C(C1)O[C@@]1(CCCCN3C(=O)c4ccccc4C3=O)Cc3cc(C#N)ccc3C2O1,-15,-2,2,-9,0
COCC(=O)Oc1c(Sc2ccc(C)cc2)c(C)nn1C(C)(C)C,0,1,0,-3,0
Cc1ccc(Cn2nnc3c(=O)n(CC(=O)OCc4ccccc4)cnc32)cc1,5,-7,4,-33*,0
O=C(CCCN1C(=O)NC2(CCCC2)C1=O)Nc1ccc(F)cc1,-3,-7,0,-38*,0
CCCNC(=O)OC[C@H]1O[C@H](CCO/N=C(\C)CCN2CCc3nc(-c4ccccc4)c(-c4ccccc4)cc3C2)C=C[C@@H]1Oc1ccc(OC)cc1,-2,-2,4,-15,0
Cc1ccc2nc(N(CCCN(C)C)C(=O)CN3C(=O)c4ccccc4C3=O)sc2c1,1,-15,44*,-20,3
COc1ccc(CNC(=O)c2ccc3c(c2)NC(=O)C(C)S3)cc1 (stereo not given),36*,-1,0,-13,0
N/C(=N\OC(=O)c1cccc(Cl)c1)c1ccccn1,4,-9,0,-38*,0
CCOC(=O)c1c(NC(=O)CSc2cn(CCNC(=O)c3ccc(OC)cc3)c3ccccc23)sc2c1CCC2,5,-3,0,0,1
CC(=O)c1ccc(OC2OCCOC2Oc2ccc(C(C)=O)cc2)cc1 (stereo not given),-1,-9,7,-39*,0
COc1cccc(NC(=S)N(CCCN2CCC(C)CC2)Cc2cccs2)c1,30*,0,4,-7,0

# Assay outcomes deposited in PubChem by National Center for Advancing Translational Sciences (NCATS).
